# Hit rate of the full screen: of about 68,000 compounds, about 2,700 (4%) showed an effect of 50% or more. For the sample, strong results were picked, then their nearest neighbours and some compounds at random.
# Tested on: Plasmodium berghei
# Assay: Screen against P. berghei liver stage (PbLuc), transformed with Luciferase, at 2uM
# Format: functional, HepG2
# Conditions: tested at 2 uM
row,Compound,INHIBITION
1,O=C(Cn1cc(C(=O)O)ccc1=O)NCc1ccc(F)c(Cl)c1,11.14%
2,CCc1nc(C2CCCN(C(=O)C3=NN(CC)C(=O)CC3)C2)no1 (centres undefined),53.19%
3,O=C(c1cccnc1)N1CCC2(CC1)CN(c1ccccn1)CCO2,-1.81%
4,Cc1nnsc1C(=O)NCc1cccnc1N(C)C,6.17%
5,Cn1cnnc1C1CCCN(C(=O)NCc2cc[nH]n2)C1 (centres undefined),28.65%
6,Cc1cc(CN2C[C@@H]3CC[C@H]2CN(C2Cc4ccccc4C2)C3)on1,17.28%
7,COCCN1CCN(Cc2csc(-c3cnn(C)c3)n2)CC1,-20.82%
8,CCCc1cc(C(=O)N(C)Cc2cccc3ncccc23)n(C)n1,-24.24%
9,COc1ccc2c(c1)CCN2Cc1nc2c(cnn2C)c(=O)[nH]1,52.17%
10,Cc1ccc(CN2CCc3ncnc(-c4ccc(F)cc4)c3CC2)o1,-23.71%
11,O=C(c1cc(-n2cnnn2)ccc1Cl)N1CCN(c2ccccc2)CC1,8.92%
12,Cc1ccc(S(=O)(=O)N2CCC(N3CCCCC3)CC2)cc1C,-25.62%
13,Cc1noc2nc(C3CCCN(Cc4ccncc4)C3)cc(C(F)F)c12 (centres undefined),63.66%
14,CCN(CC)Cc1ccccc1NCc1c(C)noc1C,71.91%
15,COc1ccccc1CNC(=O)CN(C)C(C)c1nccs1 (centres undefined),38.91%
16,Cn1ccc(CN2CCC(CC(=O)NC3CCCC3)CC2)cc1=O,-17.37%
17,Cc1cc(CN2Cc3ccccc3CC2c2nnc(C)o2)on1 (centres undefined),21.91%
18,COCC(=O)N1CCCC1c1cccc(Nc2ncc(C)s2)n1 (centres undefined),44.48%
19,COCCn1ccc(NC(=O)Nc2ccccn2)n1,-48.53%
20,CCn1cc(CN2CCC(O)(Cn3ccc4ncccc43)CC2)cn1,22.39%
21,Cc1nn(C)c(N(C)C)c1CNCc1cccnc1OC(C)C,53.98%
22,Cc1cnccc1N1CCCN(C(=O)CCCc2cn[nH]c2)CC1,9.17%
23,CN(C)C(=O)CCN1CC(c2ccccc2)(c2ccccc2)CCC1=O,64.08%
24,O=C1CCN(C(=O)C2(c3ccc(F)cc3)CCCC2)CCN1,37.18%
25,CC(NC(=O)Cn1cc(-c2ccccc2)cn1)C1CC1 (centres undefined),35.65%
26,CC(Oc1cc(Cl)cc(Cl)c1)C(=O)NCCS(N)(=O)=O (centres undefined),-10.59%
27,CCOCCn1nc(C2CCNCC2)n(Cc2ccccc2)c1=O,49.95%
28,Cc1cc(CN2CCC(CNC(=O)c3ccc(C#N)cc3)C2)[nH]n1 (centres undefined),39.57%
29,CCc1ccc(S(=O)(=O)Nc2cn(C)cc(Br)c2=O)cc1,11.28%

# — ChEMBL document CHEMBL4513216, “Probing the Open Global Health Chemical Diversity Library for Multistage-Active Starting Points for Next-Generation Antimalarials” (ACS Infect Dis, 2020)
